Data: PubChem BioAssay (NCI)
Compounds without any hit were thinned out: in the full panel of roughly 83,000, 20% have a hit.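 Plates (96-well) were seeded with cells, treated with compound at one concentration, and incubated for 48 hours before percent growth was determined.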

Legend:
Experiment in all cases: NCI-60 one-dose screen, 48 h (100 = growth as untreated, 0 = no growth, -100 = all killed); active = growth percent below 10; inactive = the rest
HCT-15 colon = settings: 10 µM unless noted
HT29 colon = settings: 10 µM unless noted
SNB-75 CNS = settings: 10 µM unless noted
SNB-19 CNS = settings: 10 µM unless noted
U251 CNS = settings: 10 µM unless noted
PC-3 prostate = settings: 10 µM unless noted
SK-MEL-5 melanoma = settings: 10 µM unless noted
UACC-62 melanoma = settings: 10 µM unless noted
LOX IMVI melanoma = settings: 10 µM unless noted
SK-MEL-28 melanoma = settings: 10 µM unless noted
SK-MEL-2 melanoma = settings: 10 µM unless noted
EKVX NSCLC = settings: 10 µM unless noted
SN12C renal = settings: 10 µM unless noted
UO-31 renal = settings: 10 µM unless noted
TK-10 renal = settings: 10 µM unless noted
ACHN renal = settings: 10 µM unless noted
CAKI-1 renal = settings: 10 µM unless noted
A498 renal = settings: 10 µM
HL-60(TB) leukemia = settings: 10 µM unless noted
CCRF-CEM leukemia = settings: 10 µM unless noted

Measured: growth

NC(=Nc1ccccc1)N[N+](=O)[O-]
inactive: HCT-15 colon 105% | HT29 colon 100% | SNB-75 CNS 87.5% | SNB-19 CNS 96.9% | U251 CNS 111% | PC-3 prostate 94.2% | SK-MEL-5 melanoma 103% | UACC-62 melanoma 94% | LOX IMVI melanoma 103% | SK-MEL-28 melanoma 105% | SK-MEL-2 melanoma 127% | EKVX NSCLC 94% | SN12C renal 102% | UO-31 renal 92% | TK-10 renal 103% | ACHN renal 114% | CAKI-1 renal 97.6% | A498 renal 110% | HL-60(TB) leukemia 38.7% | CCRF-CEM leukemia 52.1%

Cc1ccc(C(Cc2ccccc2)NCCO)cc1 (stereo not drawn)
inactive: HCT-15 colon 103% | HT29 colon 65.4% | SNB-75 CNS 87.1% | SNB-19 CNS 99.3% | U251 CNS 87.8% | PC-3 prostate 69.4% | SK-MEL-5 melanoma 98.4% | UACC-62 melanoma 94.7% | LOX IMVI melanoma 100% | SK-MEL-28 melanoma 61.9% | SK-MEL-2 melanoma 54.7% | EKVX NSCLC 100% | SN12C renal 102% | UO-31 renal 86.1% | TK-10 renal 88% | ACHN renal 89.6% | CAKI-1 renal 98% | A498 renal 97.9% | HL-60(TB) leukemia 91.4% | CCRF-CEM leukemia 98.5%

C/C(=C\c1cc(C(F)(F)F)nn1CCNC(=O)OC(C)(C)C)[C@@H]1C[C@@H]2O[C@]2(C)CCC[C@H](C)[C@H](O)[C@@H](C)C(=O)C(C)(C)[C@@H](O)CC(=O)O1
inactive: HCT-15 colon 39.5% | HT29 colon 23.6% | SNB-75 CNS 37.2% | SNB-19 CNS 65.4% | U251 CNS 61.4% | PC-3 prostate 32% | SK-MEL-5 melanoma 38.8% | UACC-62 melanoma 40.7% | LOX IMVI melanoma 55.9% | SK-MEL-28 melanoma 79.2% | SK-MEL-2 melanoma 75.1% | EKVX NSCLC 65% | SN12C renal 87% | UO-31 renal 49.5% | TK-10 renal 69.2% | ACHN renal 74.6% | CAKI-1 renal 47.1% | A498 renal 49.3% | HL-60(TB) leukemia 14.1%

CCCCN(CCCC)P(=O)(Oc1ccccc1)Oc1ccccc1
inactive: HCT-15 colon 68.1% | HT29 colon 39.1% | SNB-75 CNS 50.9% | SNB-19 CNS 60.1% | U251 CNS 53.1% | PC-3 prostate 38.6% | SK-MEL-5 melanoma 67% | UACC-62 melanoma 60.1% | LOX IMVI melanoma 67.7% | SK-MEL-28 melanoma 94.1% | SK-MEL-2 melanoma 43.4% | EKVX NSCLC 59% | SN12C renal 59.9% | UO-31 renal 42.2% | TK-10 renal 78.5% | ACHN renal 80.8% | CAKI-1 renal 32.4% | A498 renal 93.8% | HL-60(TB) leukemia 32.5% | CCRF-CEM leukemia 61.9%

CC(=O)Nc1nc2c(s1)CC[C@@]1(C)C2=CC[C@H]2[C@@H]3CC[C@H](O)[C@@]3(C)CC[C@@H]21
inactive: HCT-15 colon 29.5% | HT29 colon 20.8% | SNB-75 CNS 54.5% | SNB-19 CNS 62.1% | U251 CNS 48.5% | PC-3 prostate 67.8% | SK-MEL-5 melanoma 53.7% | UACC-62 melanoma 34.9% | LOX IMVI melanoma 53.6% | SK-MEL-28 melanoma 56.4% | SK-MEL-2 melanoma 47.4% | EKVX NSCLC 92.5% | SN12C renal 74% | UO-31 renal 80.3% | TK-10 renal 91.1% | ACHN renal 63.9% | CAKI-1 renal 44.1% | A498 renal 67.8% | HL-60(TB) leukemia 29.3% | CCRF-CEM leukemia 38.8%

COc1cccc2c1c(C(=O)c1ccco1)cn2Cc1ccc(F)cc1
inactive: HCT-15 colon 103% | HT29 colon 118% | SNB-75 CNS 121% | SNB-19 CNS 119% | U251 CNS 112% | PC-3 prostate 105% | SK-MEL-5 melanoma 96.3% | UACC-62 melanoma 78.3% | LOX IMVI melanoma 109% | SK-MEL-28 melanoma 123% | SK-MEL-2 melanoma 73.8% | EKVX NSCLC 172% | SN12C renal 72.4% | UO-31 renal 77.1% | TK-10 renal 143% | ACHN renal 107% | CAKI-1 renal 184% | A498 renal 135% | HL-60(TB) leukemia 162% | CCRF-CEM leukemia 177%

CC(C)COC(C[N+](=O)[O-])C(Cl)(Cl)Cl (stereo not drawn)
inactive: HCT-15 colon 105% | HT29 colon 106% | SNB-75 CNS 90.4% | SNB-19 CNS 106% | U251 CNS 95.7% | PC-3 prostate 91% | SK-MEL-5 melanoma 112% | UACC-62 melanoma 101% | LOX IMVI melanoma 103% | SK-MEL-28 melanoma 99.4% | SK-MEL-2 melanoma 115% | EKVX NSCLC 97.2% | SN12C renal 105% | UO-31 renal 97.2% | TK-10 renal 105% | ACHN renal 107% | CAKI-1 renal 102% | A498 renal 84.6% | HL-60(TB) leukemia 93% | CCRF-CEM leukemia 113%

O=C(CCCC1CCCCC1)OCC(Cl)(Cl)Cl
inactive: HCT-15 colon 108% | HT29 colon 103% | SNB-75 CNS 101% | SNB-19 CNS 106% | U251 CNS 97% | PC-3 prostate 91.4% | SK-MEL-5 melanoma 107% | UACC-62 melanoma 98.9% | LOX IMVI melanoma 101% | SK-MEL-28 melanoma 113% | SK-MEL-2 melanoma 109% | EKVX NSCLC 105% | SN12C renal 106% | UO-31 renal 91.1% | TK-10 renal 98.7% | ACHN renal 110% | CAKI-1 renal 102% | A498 renal 60.6% | HL-60(TB) leukemia 100%
